Data as given in PubChem BioAssay (EPA / NIEHS).
The source made the active and inactive calls. How the source made its calls: active means hit-call score of the fitted dose curve at least 0.9, where 1 is the maximum; inactive means score below 0.9.

Assay: APR_HepG2_MitoticArrest_1hr: Apredica 1-hour HepG2 Assay for Mitotic Arrest (AID 2282672)
Conditions: high-content imaging, actives raise or lower the signal
Description: APR_HepG2_1hr is a cell-based, multiplexed-readout assay that uses HepG2, a human liver cell line, with measurements taken at 1 hour after chemical dosing in a 384-well plate.APR_HepG2_MitoticArrest_1hr is one of 10 assay component(s) measured or calculated from the APR_HepG2_1hr assay. It is designed to make measurements of cell phenotype, a form of morphology reporter, as detected with fluorescence intensity signals by HCS Fluorescent Imaging technology.Data from the assay component APR_HepG2_MitoticArrest_1hr was analyzed into 1 assay endpoint. This assay endpoint, APR_HepG2_MitoticArrest_1hr, was analyzed with bidirectional fitting relative to DMSO as the negative control and baseline of activity. Using a type of morphology reporter, measures of protein for gain or loss-of-signal activity can be used to understand the signaling at the pathway-level as they relate to the gene . Furthermore, this assay endpoint can be referred to as a primary readout, because this assay has produced multiple assay endpoints where this one serves a signaling function. To generalize the intended target to other relatable targets, this assay endpoint is annotated to the cell cycle intended target family, where the subfamily is arrest.
Cells were treated with dimethyl sulfoxide (DMSO) as a solvent control at a final concentration of 0.5% v/v or with compounds in DMSO with a resulting final DMSO concentration of 0.5% v/v. Compound treatment was done at concentrations of 0.39, 0.78, 1.56, 3.12, 6.24, 12.5, 25, 50, 100, and 200 uM in duplicate on each plate. Cells were treated with compounds for 1, 24, or 72 hr. Carbonyl […] m-chloro-phenylhydrazone (CCCP) and taxol were used as positive controls for mitochondrial function and cytoskeletal stability, respectively; DMSO served as the negative control for this experiment. Cells were fixed by the direct addition of 50 uL formaldehyde in Hank's Balanced Salt Solution (HBSS) to a final concentration of 3.7%. After incubation in the fixation medium for 30 min at room temperature (293-298 K), cells were rinsed twice with HBSS and treated with cell permeabilization buffer (16 uL of 0.5% Triton X-100) for 10 min at room temperature (293-298 K) before labeling. For mitochondrial membrane potential and mitochondrial measurements, pre-fixed cells were incubated with 50 uL of MitoTracker Red CMXRos (Invitrogen) at a concentration of 250 nM for 30 min before fixation. In the remaining cases, post-fixed cells were labeled by incubation with a multiplexed mixture of primary antibodies in HBSS for 60 min at room temperature (293-298 K) to detect immunoreactivity of c-Jun (1:500), phospho-histone H3 (1:100), phospho-histone H2A.x (1:200), p53 (1:400), alpha-tubulin (1:200) and Hoechst 33342 (2 ug/mL). Cells were labeled for multiplexed imaging on two separate plates: a) Hoechst 33342, MitoTracker Red, phospho-histone H3, and alpha-tubulin, and b) Hoechst 33342, phospho-histone H2A.x, and c-Jun. A final rinse with HBSS (50 uL) was performed before analysis. The primary and secondary antibodies for the proteins were phospho-histone H3 (rabbit anti-phospho-histone H3 and FITC-donkey anti-rabbit IgG), phospho-histone H2A.x (mouse anti-phospho-histone H2A.x and FITC-donkey anti-mouse IgG), c-Jun (rabbit anti-phospho-c-Jun and Cy3-donkey anti-rabbit IgG), p53 (sheep anti-p53 and Cy5-donkey anti-sheep IgG), alpha-tubulin (mouse anti-alpha-tubulin and Cy5-donkey anti-mouse IgG). These antibodies are available as the CellCiphr HepG2 assay kit (Millipore).Digital images of each well were captured using a Cellomics ArrayScan VTI (Thermo Scientific Cellomics) (0.8 NA objective, 0.63x optical coupler, and XF-93 filter set) at 20x magnification. The images were acquired using the autofocus feature of the ArrayScan instrument, which entails the following steps. First, the camera focuses on channel 1 (Hoechst 33342), where nuclei are identified. Second, a Z offset of 1 um is used for capturing mitochondria (MitoTracker Red). […]

Compound	outcome
CC(C)N1C(=O)c2ccccc2NS1(=O)=O	inactive
Cc1nc(N(C)C)nc(OC(=O)N(C)C)c1C	inactive
CCOc1cc(C(C)(C)C)ccc1C1COC(c2c(F)cccc2F)=N1 (stereo not given)	inactive
C=C(C)CN(CC)c1c([N+](=O)[O-])cc(C(F)(F)F)cc1[N+](=O)[O-]	inactive
CC(C)NC(=O)N1CC(=O)N(c2cc(Cl)cc(Cl)c2)C1=O	inactive
CCC(C)n1c(=O)[nH]c(C)c(Br)c1=O (stereo not given)	inactive
COP(=O)(OC)O/C(C)=C/C(=O)N(C)C	inactive
CCN(CC)c1nc(C)cc(OP(=S)(OC)OC)n1	inactive
O=C(Nc1ccccc1-c1ccc(Cl)cc1)c1cccnc1Cl	inactive
COC(=O)c1c(C(F)F)nc(C(F)(F)F)c(C2=NCCS2)c1CC(C)C	inactive
CC(C)N1C(=O)N(c2ccccc2)CSC1=NC(C)(C)C	inactive
CCOP(=O)(OCC)Oc1nc(Cl)c(Cl)cc1Cl	inactive
CCN(CC)C(=O)C(C)Oc1cccc2ccccc12 (stereo not given)	inactive
COCc1cnc(C2=NC(C)(C(C)C)C(=O)N2)c(C(=O)O)c1 (stereo not given)	inactive
N#Cc1c(Cl)cccc1Cl	inactive
N#Cc1c[nH]cc1-c1cccc2c1OC(F)(F)O2	inactive
COC(=O)NS(=O)(=O)c1ccc(N)cc1	inactive
CC(C)C1(C)N=C(c2ncccc2C(=O)O)NC1=O (stereo not given)	inactive
CC1(C)CCC(=Cc2ccc(Cl)cc2)C1(O)Cn1cncn1 (stereo not given)	inactive
CC1(C)C(C=C(Cl)Cl)C1C(=O)OC(C#N)c1cccc(Oc2ccccc2)c1 (stereo not given)	inactive

Compound	outcome
COCC(=O)N(c1c(C)cccc1C)C(C)C(=O)OC (stereo not given)	inactive
OC(c1ccc(Cl)cc1)(c1ccc(Cl)cc1)C(Cl)(Cl)Cl	inactive
C=CCOC(=O)C(C)(C)OC(=O)c1cc(-n2c(=O)cc(C(F)(F)F)n(C)c2=O)ccc1Cl	inactive
Nc1c(Cl)c(Cl)nc(C(=O)O)c1Cl	inactive
CC(C)(C)C(=O)C(Oc1ccc(Cl)cc1)n1cncn1 (stereo not given)	inactive
CCNP(=S)(OC)O/C(C)=C/C(=O)OC(C)C (stereo not given)	inactive
Nc1c(Cl)c(F)nc(OCC(=O)O)c1Cl	inactive
CC(C)=CC1C(C(=O)OCc2coc(Cc3ccccc3)c2)C1(C)C (stereo not given)	inactive
CCOc1nc(C(Cl)(Cl)Cl)ns1	inactive
COCC(C)N(C(=O)CCl)c1c(C)csc1C (stereo not given)	inactive
CNC(=O)N(C)c1nnc(C(C)(C)C)s1	inactive
O=C1C2CC=CCC2C(=O)N1SC(Cl)(Cl)Cl (stereo not given)	inactive
CC1(C)C(C(=O)OC(C#N)c2cccc(Oc3ccccc3)c2)C1(C)C (stereo not given)	inactive
CCCCC(O)(Cn1cncn1)c1ccc(Cl)cc1Cl (stereo not given)	inactive
CCCN(CC)CC1COC2(CCC(C(C)(C)C)CC2)O1 (stereo not given)	inactive
Nc1cnn(-c2ccccc2)c(=O)c1Cl	inactive
CC(C)Oc1cccc(NC(=O)c2ccccc2C(F)(F)F)c1	inactive
N#CN=C1SCCN1Cc1ccc(Cl)nc1	inactive
COc1cc(Cl)c(OC)cc1Cl	inactive
Cc1cnc(C2=NC(C)(C(C)C)C(=O)N2)c(C(=O)O)c1 (stereo not given)	inactive
